Structures can show the parent of a compound that is named as a salt.
Legend:
Assay in all cases: thermal shift delta Tm vs DMSO control; higher = stronger stabilization (binding)
Settings in all cases: 12.5 µM; protein concentration 2 µM
LOC_OS04G57630-cb004 = system: LOC_OS04G57630-cb004
In short: (§1)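 Rice kinase domain constructs were expressed in E. coli, purified, and tested by differential scanning fluorimetry with compound added in DMSO. Each well of a 96-well plate held 19.5 μl of 2 μM kinase in 100 mM potassium phosphate pH 7.5, 150 mM NaCl, 10% glycerol and 5 × SYPRO Orange, and fluorescence was read from 25°C to 95°C at 0.05°C/s. The melting temperature shift is the mean of triplicates, taken against protein with DMSO alone after Boltzmann fitting.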

LOC_OS05G07850-cb002 = system: LOC_OS05G07850-cb002
In short: as §1

LOC_OS05G16824-cb004 = system: LOC_OS05G16824-cb004
In short: as §1

LOC_OS05G28520-cb001 = system: LOC_OS05G28520-cb001
In short: as §1

LOC_OS05G30820-cb001 = system: LOC_OS05G30820-cb001
In short: as §1

LOC_OS05G43570-cb004 = system: LOC_OS05G43570-cb004
In short: as §1

LOC_OS06G16330-cb003 = system: LOC_OS06G16330-cb003
In short: as §1

LOC_OS06G22820-cb001 = system: T1, LOC_OS06G22820-cb001
T1 sequence (whole entry): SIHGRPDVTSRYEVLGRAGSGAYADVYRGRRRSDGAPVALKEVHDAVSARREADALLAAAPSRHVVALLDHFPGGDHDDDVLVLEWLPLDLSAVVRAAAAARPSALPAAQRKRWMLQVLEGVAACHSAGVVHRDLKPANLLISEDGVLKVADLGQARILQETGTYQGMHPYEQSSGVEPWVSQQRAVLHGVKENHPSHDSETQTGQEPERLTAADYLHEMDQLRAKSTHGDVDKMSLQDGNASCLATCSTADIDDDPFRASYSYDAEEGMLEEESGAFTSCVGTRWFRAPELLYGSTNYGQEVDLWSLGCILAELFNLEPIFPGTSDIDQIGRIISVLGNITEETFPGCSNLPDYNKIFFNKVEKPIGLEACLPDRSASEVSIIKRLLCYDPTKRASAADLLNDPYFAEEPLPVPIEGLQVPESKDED
In short: as §1

LOC_OS07G06570-cb004 = system: LOC_OS07G06570-cb004
In short: as §1

LOC_OS07G07230-cb001 = system: LOC_OS07G07230-cb001
In short: as §1

LOC_OS06G16330-cb003, sequence (as listed by the source): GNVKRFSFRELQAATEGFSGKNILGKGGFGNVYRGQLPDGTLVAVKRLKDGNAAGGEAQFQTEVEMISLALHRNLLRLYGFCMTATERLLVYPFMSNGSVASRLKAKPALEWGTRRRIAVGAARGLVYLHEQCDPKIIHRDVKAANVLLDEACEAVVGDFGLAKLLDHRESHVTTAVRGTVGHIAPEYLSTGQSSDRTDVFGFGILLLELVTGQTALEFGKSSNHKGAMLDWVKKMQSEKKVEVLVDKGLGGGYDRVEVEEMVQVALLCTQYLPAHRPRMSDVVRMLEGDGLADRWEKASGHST

| Structure (SMILES) | thermal shift delta Tm (LOC_OS04G57630-cb004) | thermal shift delta Tm (LOC_OS05G07850-cb002) | thermal shift delta Tm (LOC_OS05G16824-cb004) | thermal shift delta Tm (LOC_OS05G28520-cb001) | thermal shift delta Tm (LOC_OS05G30820-cb001) | thermal shift delta Tm (LOC_OS05G43570-cb004) | thermal shift delta Tm (LOC_OS06G16330-cb003) | thermal shift delta Tm (LOC_OS06G22820-cb001) | thermal shift delta Tm (LOC_OS07G06570-cb004) | thermal shift delta Tm (LOC_OS07G07230-cb001) |
| --- | --- | --- | --- | --- | --- | --- | --- | --- | --- | --- |
| CNC(=O)c1ccccc1Nc1nc(Nc2ccc(N3CCOCC3)cc2OC)ncc1Cl | 1.29 °C | 11.8 °C | 5.34 °C | 0.37 °C | 0.69 °C | 0.1 °C | 4.89 °C | 0.54 °C | 1.58 °C | 0.57 °C |
| COc1cc2ncnc(Sc3nnc(C)s3)c2cc1OC | 0.11 °C | 4.44 °C | -0.85 °C | 0.25 °C | 0.64 °C | 0.17 °C | 2.49 °C | 0.32 °C | 1.21 °C | 1.4 °C |
| Cc1cc(Nc2cc(N3CCN(C)CC3)nc(/C=C/c3ccccc3)n2)n[nH]1 [ENMD-2076 L-(+)-Tartaric acid] | 4.1 °C | 11.2 °C | 10.9 °C | 5.68 °C | 1.55 °C | 0.7 °C | 5.83 °C | 0.62 °C | 1.73 °C | 0.39 °C |
| COc1ccc2[nH]cc(/C=C3\C(=O)Nc4ccc(NC(=O)CCN5CCCCC5)cc43)c2c1 | 0.69 °C | 8.06 °C | 4.33 °C | 0.72 °C | 0.68 °C | 0.6 °C | 2.98 °C | 0.74 °C | 1.1 °C | 0.33 °C |
| Nc1nc2cc(-c3ccc4ncc(C(=O)N5CCOCC5)n4c3)ccc2o1 [Serabelisib (INK-1117,MLN-1117,TAK-117)] | 0.92 °C | 2.64 °C | 6.24 °C | 0.55 °C | 0.04 °C | 0.35 °C | 0.24 °C | 0.5 °C | 1.85 °C | 0.61 °C |
| Nc1ncccc1-c1nc2ccc(-c3ccccc3)nc2n1-c1ccc(C2(N)CCC2)cc1 [Miransertib (ARQ 092) HCl] | -0.29 °C | 1.08 °C | -5.68 °C | -0.2 °C | 0.04 °C | 0.09 °C | -0.91 °C | 0.24 °C | 1.32 °C | 0.36 °C |
| Cn1nccc1Nc1nccc(-c2ccn([C@H](CO)c3ccc(Cl)c(F)c3)c(=O)c2)n1 | 0.08 °C | 2.78 °C | -3.01 °C | 1.03 °C | 0.26 °C | 0.16 °C | 0.19 °C | 0.56 °C | 1.22 °C | 0.87 °C |
| COc1cc(Nc2ncc(F)c(Nc3ccc4c(n3)NC(=O)C(C)(C)O4)n2)cc(OC)c1OC [R406 (free base)] | 2.15 °C | 13 °C | 12.6 °C | 0.85 °C | 1.44 °C | 0.79 °C | 14.8 °C | 0.44 °C | 0.75 °C | -0.18 °C |
| O=S(=O)(c1cccc2c(I)cccc12)N1CCCNCC1 | -0.05 °C | 0.78 °C | 1.61 °C | 0.14 °C | 0.08 °C | 0.32 °C | 0.09 °C | 0.37 °C | 1.9 °C | 0.16 °C |
| CN1C(=O)[C@@H](NC(=O)c2n[nH]c(Cc3ccccc3)n2)COc2ccccc21 | 0.41 °C | 0.32 °C | 2.34 °C | -0.04 °C | 0.15 °C | 0.36 °C | 0.02 °C | 0.48 °C | 1.77 °C | 0.47 °C |
